Inconclusive results are not listed. The source made the active and inactive calls. Calls follow the shape of the dose curve; as a rule, active = well fitted inhibition curve with a large enough effect; inconclusive = small, poorly fitted or top-dose-only effect; inactive = flat fitted curve, though single readings scatter.
Assays:
Assay in all cases: qHTS profiling for inhibitors of Plasmodium falciparum proliferation (AID 504749); also: nearly all actives have a fitted effect of over 60% in size
Conditions in all cases: P. falciparum in erythrocytes, SYBR Green DNA, 72 h; series mostly up to 28.7 µM
CP256 = system: CP256
In short: (§1)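 Parasite proliferation within erythrocytes, 72 h exposure. Endpoint: SYBR Green I fluorescence after overnight lysis at room temperature. Controls: 0.29 uM artemisinin, DMSO.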

CP260 = system: CP260
In short: as §1

CP262 = system: CP262
In short: as §1

CP265 = system: CP265
In short: as §1

CP266 = system: CP266
In short: as §1

CP268 = system: CP268
In short: as §1

CP269 = system: CP269
In short: as §1

CP286 = system: CP286
In short: as §1

CP291 = system: CP291
In short: as §1

CP297 = system: CP297
In short: as §1

CP305 = system: CP305
In short: as §1

CP325 = system: CP325
In short: as §1

CP329 = system: CP329
In short: as §1

CP335 = system: CP335
In short: as §1

DFO2036 = system: DFO2036
In short: as §1

DIV14 = system: DIV14
In short: as §1

DIV17 = system: DIV17
In short: as §1

DIV30 = system: DIV30
In short: as §1

Dd2 = system: Dd2
In short: as §1

ECU = system: ECU
In short: as §1

FAB9 = system: FAB9
In short: as §1

GB4 = system: GB4
In short: as §1

HB3 = system: HB3
In short: as §1

ICS = system: ICS
In short: as §1

JCK = system: JCK
In short: as §1

N140 = system: N140
In short: as §1

P93_24 = system: P93_24
In short: as §1

P94_40 = system: P94_40
In short: as §1

PAD = system: PAD
In short: as §1

PC15 = system: PC15
In short: as §1

PC26 = system: PC26
In short: as §1

PC49 = system: PC49
In short: as §1

SC27B = system: SC27B
In short: as §1

TAB109 = system: TAB109
In short: as §1

TAB113 = system: TAB113
In short: as §1

TAB165 = system: TAB165
In short: as §1

W2 = system: W2
In short: as §1

Measured: Potency

O=C(O)[C@@H](O)[C@@H](O)[C@H](O)C(=O)CO
inactive: all assays above

— PubChem BioAssay (NCATS)
